# Source: PubChem BioAssay (Tox21)
# Unmarked numbers belong to inactive results. Where a call stands in place of a potency, no number is given. The source made the active and inactive calls. The call rests on the fitted dose curve.
# Target: Androgen receptor (Homo sapiens) (UniProt P10275)
# Assay: qHTS assay to identify small molecule agonists of the androgen receptor (AR) signaling pathway in the presence of an antagonist (AID 1259381); further: nearly all actives have a fitted effect of over 15% in size
# Settings: MDA-kb2 MMTV-luciferase, AR agonist + nilutamide, 16 h; series mostly up to 92.4 µM
# Source text: National Center for Advancing Translational Sciences [NCATS] NIH Chemical Genomics Center [NCGC] U.S. Environmental Protection Agency [EPA] National Institutes of Environmental Health Sciences [NIEHS] National Toxicology Program [NTP] Assay overview: Androgen receptor (AR) is an important member of nuclear receptor family. Its signaling plays a critical role in AR-dependent prostate cancer and other androgen related diseases. Considerable attention has been given in the past decades to develop methods to study and screen for the environmental chemicals that have the potential to interfere with metabolic homeostasis, reproduction, developmental and behavioral functions. Therefore AR binding assay for screening against androgen agonists and antagonists can be used to identify potential endocrine disruptors. MDA-kb2 cells (from ATCC, deposited by Wilson et al.) are human breast carcinoma cells that were stably transfected with a luciferase reporter gene under control of the MMTV promoter that contains response elements for both androgen receptor (AR) and glucocorticoid receptor (GR). This particular screening for measuring luciferase reporter gene activity using MDA-kb2 cells against Tox21 10K library compounds is a confirmation study on agonist mode screening in the presence of AR-antagonist compound (Nilutamide) at 3.0uM final concentration.
# Assay Protocol Summary: MDA-kb2 cells (cells cultured without CO2) were dispensed at 3,000 cells/well in 4uL of culture medium into white wall/solid-bottom 1536-well plates (Corning Life Sciences, Corning, NY) using a Multidrop Combi (Thermo Fisher Scientific Inc., Waltham, MA) dispenser. The assay plates were incubated at 37C and 0% CO2 for 5hr. One uL of 3.0uM (final concentration) Nilutamide or assay buffer was added using two separate tips of Flying Reagent Dispenser (FRD, Aurora Discovery, San Diego, CA). Then 23nL of compounds dissolved in DMSO at 15 concentrations and positive controls were transferred to the assay plates using a Pintool station (Wako, San Diego, CA). The assay plates were incubated at 37C and 0% CO2 for 16hr. For luciferase read, 4uL/well ONE-Glo reagent (Promega Corporation, Madison, WI) was added to each well of the assay plates using FRD. After 30min incubation at room temperature, the luminescence signal was measured using a ViewLux plate reader (PerkinElmer, Shelton, CT).
# Sequence of Androgen receptor (Homo sapiens) (P10275 whole entry, looked up): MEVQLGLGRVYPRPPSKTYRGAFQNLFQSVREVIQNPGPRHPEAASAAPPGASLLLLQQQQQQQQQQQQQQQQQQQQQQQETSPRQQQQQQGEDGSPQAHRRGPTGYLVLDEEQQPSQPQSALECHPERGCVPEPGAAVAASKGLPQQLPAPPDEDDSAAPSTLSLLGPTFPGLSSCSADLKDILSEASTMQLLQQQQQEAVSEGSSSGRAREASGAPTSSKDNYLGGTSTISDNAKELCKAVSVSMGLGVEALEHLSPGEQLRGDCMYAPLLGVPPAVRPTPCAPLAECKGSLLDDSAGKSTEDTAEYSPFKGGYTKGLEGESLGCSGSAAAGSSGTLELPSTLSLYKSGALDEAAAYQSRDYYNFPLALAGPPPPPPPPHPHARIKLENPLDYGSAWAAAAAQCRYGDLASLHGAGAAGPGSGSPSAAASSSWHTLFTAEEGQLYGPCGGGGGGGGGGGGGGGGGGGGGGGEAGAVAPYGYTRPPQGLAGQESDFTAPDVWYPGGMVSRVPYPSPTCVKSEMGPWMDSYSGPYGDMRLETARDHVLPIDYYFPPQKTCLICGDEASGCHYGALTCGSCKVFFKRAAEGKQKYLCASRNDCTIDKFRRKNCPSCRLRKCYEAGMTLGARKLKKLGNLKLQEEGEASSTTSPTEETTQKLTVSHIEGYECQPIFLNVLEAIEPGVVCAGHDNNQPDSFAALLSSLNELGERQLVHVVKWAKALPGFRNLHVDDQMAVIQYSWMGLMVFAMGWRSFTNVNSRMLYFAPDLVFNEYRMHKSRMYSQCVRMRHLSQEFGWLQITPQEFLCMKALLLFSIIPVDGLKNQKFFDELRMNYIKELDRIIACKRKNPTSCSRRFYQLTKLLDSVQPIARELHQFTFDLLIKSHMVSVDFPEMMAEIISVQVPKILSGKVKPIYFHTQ
Compound,Potency,activation
C/C(=N\[Si](C)(C)C)O[Si](C)(C)C,inactive,–
CCCCCCCCCCCCS(=O)(=O)Cl,–,1.48% [at 19 µM]
CC(C)(C)c1cc(CCC(=O)OCCSCCOC(=O)CCc2cc(C(C)(C)C)c(O)c(C(C)(C)C)c2)cc(C(C)(C)C)c1O,inactive,–
CCOC(=O)OC(=O)OCC,inactive,–
Oc1ccc2c(c1)CCC2,inactive,–
O[Si](c1ccccc1)(c1ccccc1)c1ccccc1,inactive,–
CCC(O)CO (stereo not given),inactive,–
[Cl][Sc]([Cl])[Cl],inactive,–
CCOC(=O)C1=NN(c2ccc(Cl)cc2Cl)C(C)(C(=O)OCC)C1 (stereo not given),inactive,–
Clc1cccc(Cl)n1,inactive,–
Cc1c[nH]c(=O)[nH]c1=O,inactive,–
CC(C)(C)C1=CC(=O)C(C(C)(C)C)=CC1=O,inactive,–
CCc1cccc(C)c1N(C(=O)C(=O)O)C(C)COC (stereo not given),inactive,–
Cc1ccc2sc3cccc(C)c3c2c1,inactive,–
CCCCCCCCc1ccc(Nc2ccc(CCCCCCCC)cc2)cc1,inactive,–
O=C(O)CN(CCCN(CC(=O)O)CC(=O)O)CC(=O)O,–,1.23% [at 19 µM]
O=c1cc[nH]cc1,inactive,–
C=CC(=O)OCCOC1C2CCC1C1CC=CC12 (stereo not given),–,0.68% [at 19 µM]
N#Cc1ccc(C/C(=N/NC(=O)Nc2ccc(OC(F)(F)F)cc2)c2cccc(C(F)(F)F)c2)cc1,inactive,–
CC1CCC(C(C)(C)O)CC1 (stereo not given),inactive,–

Compound,Potency,activation
CC(=O)[C@]1(O)Cc2c(O)c3c(c(O)c2[C@@H](O[C@H]2C[C@H](N)[C@H](O)[C@H](C)O2)C1)C(=O)c1ccccc1C3=O,inactive,–
C=CC(C)(C)O,inactive,–
Clc1ccc2c(Cl)ccnc2c1,inactive,–
O=C(CCCCCCCCc1cccnc1)N1CCC(C=C(c2ccccc2)c2ccccc2)CC1,inactive,–
CC/C=C\C/C=C\C/C=C\CCCCCCCC(=O)OC,inactive,–
CCCCCCCCSCc1cc(C)c(O)c(CSCCCCCCCC)c1,inactive,–
Cn1c(=O)[nH]c2ncn(C)c2c1=O,inactive,–
CCc1cccc(CC)c1,inactive,–
O=S(=O)(c1ccc(OCc2ccccc2)cc1)c1ccccc1O,inactive,–
CC(C)(c1ccc(Oc2ccc(N)cc2)cc1)c1ccc(Oc2ccc(N)cc2)cc1,inactive,–
CCn1c2ccccc2c2ccccc21,inactive,–
CC(C)C(=O)C(C)C,inactive,–
CCc1cccc(C)c1N(C(=O)CS(=O)(=O)O)C(C)COC (stereo not given),inactive,–
C=COCCCC,inactive,–
Cc1cccc2c1ccc1ccccc12,inactive,–
CC(CC(C)(C)C)CC(C)(C)CC(C)(C)C (stereo not given),inactive,–
COc1cc2ncnc(Nc3cccc(Cl)c3)c2cc1OC,–,-2.82% [at 19 µM]
C[C@H]1O[C@@H](O[C@H]2CC[C@@]3(C)[C@H](CC[C@@H]4[C@@H]3C[C@@H](O)[C@]3(C)[C@@H](C5=CC(=O)OC5)CC[C@]43O)C2)C[C@H](O)[C@@H]1O[C@H]1C[C@H](O)[C@H](O[C@H]2C[C@H](O)[C@H](O[C@@H]3O[C@H](CO)[C@@H](O)[C@H](O)[C@H]3O)[C@@H](C)O2)[C@@H](C)O1,inactive,–
CC(C=O)c1ccccc1 (stereo not given),inactive,–
CC1(C)[C@H](C(=O)OCc2cccc(Oc3ccccc3)c2)[C@@H]1C=C(Cl)Cl,inactive,–
